# Shown are actives, neighbours in structure and some others; about 3.2% of the full set was active somewhere.
# CendR NRP1 mod = modulators of CendR peptide binding to NRP-1, primary screen, biochemical, fluorescence polarization, uHTS | Neuropilin-1 (Homo sapiens), O14786 | FAM-RPARPAR peptide binding to NRP-1 | inhibition, % at 25 µM | actives 0.85% (n = 360,000) | AID 602438, 2012;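 active means inhibition or corrected inhibition above about 18%, plus a signal ratio from 0.5 to 1.5, limit read from the data, passing the limit was not always enough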
# Target sequence (O14786 whole entry, looked up): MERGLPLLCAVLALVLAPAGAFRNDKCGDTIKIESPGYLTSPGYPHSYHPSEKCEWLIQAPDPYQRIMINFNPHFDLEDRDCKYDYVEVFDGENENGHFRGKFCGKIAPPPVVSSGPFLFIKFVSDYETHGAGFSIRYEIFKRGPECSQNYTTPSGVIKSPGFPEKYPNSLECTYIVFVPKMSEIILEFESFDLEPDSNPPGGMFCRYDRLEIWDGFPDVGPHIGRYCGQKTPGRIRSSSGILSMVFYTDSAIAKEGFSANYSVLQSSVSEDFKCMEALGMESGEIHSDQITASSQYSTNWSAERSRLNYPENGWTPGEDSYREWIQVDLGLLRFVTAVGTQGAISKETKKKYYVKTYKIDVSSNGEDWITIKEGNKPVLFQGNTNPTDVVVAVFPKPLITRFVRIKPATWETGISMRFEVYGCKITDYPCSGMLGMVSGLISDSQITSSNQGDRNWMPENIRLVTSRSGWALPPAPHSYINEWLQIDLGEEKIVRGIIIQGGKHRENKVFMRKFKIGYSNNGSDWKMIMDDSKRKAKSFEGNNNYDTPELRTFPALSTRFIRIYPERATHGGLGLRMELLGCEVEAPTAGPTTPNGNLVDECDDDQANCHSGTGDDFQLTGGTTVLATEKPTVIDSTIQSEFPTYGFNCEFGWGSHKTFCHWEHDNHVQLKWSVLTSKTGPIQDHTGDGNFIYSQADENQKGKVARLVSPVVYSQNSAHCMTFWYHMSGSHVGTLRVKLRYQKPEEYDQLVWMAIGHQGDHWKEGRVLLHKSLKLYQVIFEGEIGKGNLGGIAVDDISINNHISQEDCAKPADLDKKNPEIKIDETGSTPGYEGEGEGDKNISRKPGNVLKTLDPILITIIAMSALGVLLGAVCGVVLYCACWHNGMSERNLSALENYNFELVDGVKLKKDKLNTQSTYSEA
# MEKK2wt PB1 HTS = modulators of MEK5 binding to wildtype MEKK2, primary screen, biochemical, multiplex bead flow cytometry, Alexa488-MEK5 | Mitogen-activated protein kinase kinase kinase 2 (Homo sapiens), Q9Y2U5 | AID 1531, 2009 | binding response (% of control), % at 10 µM | actives 1.1% (n = 290,000) | Alexa488-MEK5 binding to MEKK2 WT; actives lie on both sides; in the data active means binding response below about 67% or above about 130%
# MEKK2mut PB1 HTS = MEK5 binding signal on mutant MEKK2 PB1, primary screen, biochemical, multiplex bead flow cytometry, Alexa488-MEK5. Alexa488-MEK5 binding to MEKK2 mutant. percent response, % at 10 µM. actives 0.35% (n = 290,000). AID 1530, 2009; in the data active means percent response above about 24%, passing the limit was not always enough
# MEKK3 PB1 HTS = modulators of MEKK3-MEK5 PB1 binding, primary screen, biochemical, wildtype MEKK3, multiplex bead flow cytometry, Alexa488-MEK5 | Mitogen-activated protein kinase kinase kinase 3 (Homo sapiens), Q99759 | actives 1.4% (n = 290,000) | binding response (% of control), % at 10 µM | AID 1529, 2009 | bead-based flow cytometry, Alexa488-MEK5 binding to MEKK3; actives lie on both sides; 0 = blocked by unlabeled MEK5, 100 = vehicle;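 active means binding response more than 3 SD above or below the average of its plate-row segment, actives on both sides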;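 further: Alexa488 bead fluorescence after subtracting the streptavidin-only scavenger bead signal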
# SKN-1 block = suppressors of acrylamide-induced Pgst-4::GFP reporter in worms, primary screen, SKN-1 inhibitor project, whole organism, uHTS, GFP/RFP fluorescence ratio, strain VP596; C. elegans VP596 Pgst-4::GFP/RFP ratio, 24 h; inhibition, % at 21.8 µM; actives 0.49% (n = 360,000); AID 624304, 2012;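 active means interference check ratio from 0.5 to 1.5 plus GFP to RFP signal ratio inhibition reaching or exceeding a fixed threshold, cut at about 30% in these data, passing the limit was not always enough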
# * = called active by the depositor; x = not tested or not shown; ! = a repeat was not active; [ ] = remark or other dose.
SMILES,CendR NRP1 mod,MEKK2wt PB1 HTS,MEKK2mut PB1 HTS,MEKK3 PB1 HTS,SKN-1 block
CCN(CC)CCCN(C(=O)c1ccco1)c1nc(-c2ccc(C)cc2)cs1,-15,135,-1,105,6
CN(C(=O)CSCC(=O)Nc1ccc(Cl)cc1)C1CCCCC1,-5,x,x,x,37*
CC1(c2nnnn2-c2ccc3c(c2)OCCO3)CCC(=O)N1C1CCN(Cc2ccccc2)CC1 (stereo not drawn),2,x,x,x,-5
O=c1c2cc(NC(=S)NCCN3CCCCCC3)ccc2nc2n1CCCCC2,1,113,3,101,-5
O=C(O)CCSc1nnc(COc2cccc3cccnc23)n1-c1ccccc1,26*,98,-5,98,0
COCCNC(=O)C(c1ccc(C)o1)N(Cc1ccc(OC)cc1)C(=O)Cn1nnc2ccccc21 (stereo not drawn),2,101,5,105,35*
C=CCn1c(=O)/c(=C2/SC(C)=C(C)N2CC)s/c1=C1/C(=O)N(CC)C(=S)N1c1ccccc1,8,x,x,x,4
N/C(=N\N=Cc1ccc2c(c1)OCO2)NN=Cc1ccc2c(c1)OCO2,-6,x,x,x,13
O=C(NCC(F)(F)F)[C@H]1O[C@@H](n2ccc(=O)[nH]c2=O)[C@H](O)[C@@H]1O,5,x,x,x,-1
O=[N+]([O-])c1ccccc1S(=O)(=O)Nc1cccnc1,12,101,4,100,-2
NS(=O)(=O)c1ccc(CNC(=S)NCc2ccc(F)cc2)cc1,25*,110,9,106,12
Cc1ccccc1NC(=O)CSC1=C(C#N)C(c2ccsc2)CC(=O)N1 (stereo not drawn),10,109,6,105,38*
Cc1c(C)n(C)c2ccc(C(=O)NCCCN3CCN(c4ccccc4F)CC3)cc12,-8,158*,21,107,-5
CC(C)(C)OC(=O)C[C@H]1C/C=C\C[C@H](CC(=O)NCCO)C(=O)N[C@@H](c2ccccc2)COC1=O,10,x,x,x,2
Cc1ccc(NC(=S)NNC(=O)C2CC2c2ccc(C)cc2)cc1 (stereo not drawn),-3,93,1,97,40*
O=S(=O)(c1ccccc1)c1nc(-c2ccc(F)cc2)oc1N1CCOCC1,22*,98,-3,101,-6
Cc1ccccc1-c1cnc(C(O)c2ccc(F)c(F)c2)[nH]1 (stereo not drawn),23*,x,x,x,-2
Cc1cc(Cl)cc(C)c1OCCCCN1CCOCC1,6,108,7,102,43*
COc1ccc(C)cc1Nc1n[n+](-c2ccccc2)c(-c2c(Cl)cccc2Cl)s1,x,127,7,109,x
CN1CCCCCC1=Nc1ccc([N+](=O)[O-])cc1,0,x,x,x,-2
C[C@H](NC(=O)N1CCC(Cc2ccccc2)CC1)C(=O)O,-5,103,9,105,-4
CC(C)(C)CC(=O)Nc1nnc(C(F)(F)F)s1,5,112,3,112,-5
Cc1occc1-c1nnc(SCC(=O)N2CCCC(C)C2)o1 (stereo not drawn),-10,x,x,x,2
CCS(=O)(=O)CCn1c([N+](=O)[O-])cnc1C,-4,-9.0*,-3,84,-8
COc1cc(C(=O)Nc2cc3c(cc2N2CCCCC2)n(C)c(=O)n3C)cc(OC)c1OC,28*,101,-2,101,1
SMILES,CendR NRP1 mod,MEKK2wt PB1 HTS,MEKK2mut PB1 HTS,MEKK3 PB1 HTS,SKN-1 block
O=C(Nc1cccc(Br)c1)c1ccc(CSc2ccccc2)cc1,40*,x,x,x,-10
Clc1nc2ccccc2cc1/C=N/Nc1nc2ccccc2[nH]1,-13,115,0,156*,18
O=C(Nc1nc2ccccc2[nH]1)c1ccc(Cl)cc1,6,100,2,100,11
CC(C)C[C@@H](CN1CCC[C@H]1CN1C(=O)C(=O)NC[C@@H]1Cc1ccc(O)cc1)N1C[C@H](Cc2ccc(O)cc2)N(CC2CCCCCC2)C(=O)C1=O,-9,x,x,x,21
O=C(O)CSCC(=O)Nc1ccc(S(=O)(=O)N2CCCCC2)cc1,4,106,-1,104,26
CC(C)CC(NC(=O)C(COC(C)(C)C)NC(=O)C(Cc1ccc(O)cc1)NC(=O)C(CO)NC(=O)C(Cc1c[nH]c2ccccc12)NC(=O)C(Cc1cnc[nH]1)NC(=O)C1CCC(=O)N1)C(=O)N[C@@H](CCCN=C(N)N)C(=O)N1CCCC1C(=O)NNC(N)=O (stereo partly drawn),x,120,7,117,x
CCOc1nc(Nc2ccc(F)cc2)nc(N2CCN(c3ccc(OC)cc3)CC2)n1,3,105,-4,101,-15
Cc1ccc(CSc2ccc(-c3ccco3)nn2)cc1,4,104,17,108,8
COC(=O)C1N[C@@H]([C@@H](NC(=O)COc2ccccc2)C(=O)NC2CC2)SC1(C)C (stereo partly drawn),31*,98,-5,98,11
O=c1c2ccccc2sc2nc(CCl)nn12,7,x,x,x,7
COC(=O)c1cccc(N(CC(=O)NC2CCCC2)C(=O)CNC(=O)c2cccs2)c1,14,97,-5,101,9
O=c1c(=NNc2ccccc2Cl)c(=O)c2ccccc12,11,88,-12,77*[inhibitor],10
O=C(CC1C(=O)NCCN1CCCc1ccccc1)NCCc1ccccc1F (stereo not drawn),-15,134*,28*,103,12
O=C(O)c1[nH]c2ccccc2c1CC(=O)N1CCOCC1,6,95,-23,96,-6
O=C(NCCCN1CCN(Cc2ccccc2)CC1)C1CCN(c2nnc(-n3cccc3)s2)CC1,10,197*,56*,111,6
C=CCN1C=C2C(=O)C(C)(OC(=O)CCC(=O)OC)C(=O)C(Br)=C2C=C1c1ccc(OC)cc1 (stereo not drawn),11,-3.0*,-1,80,10
COc1cc2c(cc1OC)[C@@H](NC(=O)CCc1ccccc1)[C@H](OCc1ccccc1)C2,11,x,x,x,35*
Oc1c(N=Nc2nn[nH]n2)ccc2ccccc12,15,x,x,x,54*
Cc1ccccc1NS(=O)(=O)c1c(C(=O)N2CCCCCC2)c(C)n(C)c1C,12,101,4,103,0
CN(C)c1ccc(-c2ccnc3c2CC(C)(C(=O)NCCC(F)(F)F)O3)cc1 (stereo not drawn),-18,x,x,x,-4
CN(C)/N=C/C=C1\CCC/C(=C/c2cccs2)C1=O,-42,96,-6,97,18
